This note sets out measurements from PubChem BioAssay.

The nature of assay [1]: yeast TOR pathway RPL19A-GFP modulators, primary screen, cell-based, S. cerevisiae, multiplex flow cytometry (AID 1862; in the data active = percent of DMSO control GFP below about 86%;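 note: lower values mimic rapamycin by blocking the RPL19A rise seen in DMSO cells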). The note with it: S. cerevisiae RPL19A-GFP strain, flow cytometry fluorescence, 3 h; at 10 µM; stronger effect = lower value. In general terms: A flow cytometer gives signals particle by particle.
The nature of assay [2]: modulators of MEP2-GFP levels in yeast, primary screen, S. cerevisiae, multiplex flow cytometry (AID 1867;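 active = GFP response, as percent of the DMSO control, above the screen-wide mean plus 3 SD, about 139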;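 note: median GFP channel fluorescence of barcode-gated MEP2-GFP cells measured by flow cytometry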). The note with it: S. cerevisiae MEP2-GFP strain, 3 h, at 10 µM, stronger effect = higher value, 100% means same as DMSO wells.
Assay [3] can be described thus: modulators of CIT2-GFP expression in yeast, primary screen, S. cerevisiae, GFP fusion, multiplex flow cytometry (AID 1870;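 active = percent response above a set limit, the screen-wide mean plus 3 SD, cut at about 130% in these data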;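 note: barcoded CIT2-GFP strain pooled with four other GFP strains with rapamycin as positive control; median GFP fluorescence per well over plate mean of DMSO wells so 100% = DMSO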). The settings on record: 3 h, at 10 µM, stronger effect = higher value.
Assay [4] is described as follows: modulators of LAP4-GFP expression in yeast, primary screen, S. cerevisiae, multiplex flow cytometry (AID 1873;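 active = GFP signal, as percent of the solvent control, above the screen mean plus 3 SD, about 149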). The settings on record: 3 h, at 10 µM, stronger effect = higher value.
Assay [5] in a line: modulators of AGP1-GFP expression in yeast TOR pathway, primary screen, cell-based, multiplex flow cytometry, S. cerevisiae (AID 1887;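 active = GFP signal above the screen-wide mean plus 3 SD, that is over about 124.5% of the solvent control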;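 note: AGP1-GFP fusion strain of S. cerevisiae within a five-strain barcoded multiplex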). The settings on record: 3 h, at 10 µM, stronger effect = higher value.
Assay [6] can be described thus: inhibitors of CD8+ T cell-vesicle binding, pilot screen, LFA-1/ICAM-1 modulator project, MLPCN validation set, flow cytometry (AID 2523;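 active = response below a set limit, under 55% cells CD8-positive and vesicle-bound, and CD8 cells' 90th-percentile brightness under 279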;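 for vesicle binding response: mean PE anti-B7-1 fluorescence of CD8+ cells relative to row control; 100% = QL9-loaded vesicles with DMSO vehicle in the same plate row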). The settings on record: 2C mouse CD8+ T cells, at 7 µM, stronger effect = lower value; double positive events: measured here: CD8+/vesicle+ event percentage.
Assay [7] has as its target Integrin beta-1 (Homo sapiens) + Integrin alpha-4 (Homo sapiens) (UniProt P13612+P05556). Nature of the assay: inhibition of HUTS-21 binding to VLA-4, pilot screen, VLA-4 allosteric modulator project, U937 cells, HUTS-21 mAb, flow cytometry, validation set (AID 2674;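 active = inhibition above 50%, about 3 SD of the validation set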;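 note: antibody binding induced by the VLA-4 ligand LDV present at three times its Kd; 0% = LDV ligand with antibody and no compound and 100% = antibody without LDV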). The settings on record: HUTS-21 LIBS mAb binding, at 6.7 µM, stronger effect = higher value, binding induced by LDV ligand.

Assay [8] can be described thus: superoxide lowering in aged yeast cells, pilot screen, validation compound set (AID 2706;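 active = superoxide response below 65% of plate, a cut near 3 SD across the whole screen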;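 note: yeast exposed to compound for one week at 30 degrees C before staining; 100% = mean of all compound wells on the same plate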). The note with it: S. cerevisiae aging, superoxide DHE fluorescence; at 10 µM; stronger effect = lower value.
Assay [9] deals with Beta-adrenergic receptor kinase 1 (Homo sapiens) (UniProt P25098). Kind of assay: GRK2 binders displacing RNA aptamer, biochemical, validation, human GRK2, bead flow cytometry (AID 488806;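 active = aptamer binding inhibition above 30%, about 3 SD of noise from non-fluorescent compounds; inactive = inhibition at or below 30%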). The note with it: bead-bound GRK2, FAM-aptamer displacement, at 10 µM, stronger effect = higher value.
Chain of Beta-adrenergic receptor kinase 1 (Homo sapiens) (P25098 whole entry, looked up): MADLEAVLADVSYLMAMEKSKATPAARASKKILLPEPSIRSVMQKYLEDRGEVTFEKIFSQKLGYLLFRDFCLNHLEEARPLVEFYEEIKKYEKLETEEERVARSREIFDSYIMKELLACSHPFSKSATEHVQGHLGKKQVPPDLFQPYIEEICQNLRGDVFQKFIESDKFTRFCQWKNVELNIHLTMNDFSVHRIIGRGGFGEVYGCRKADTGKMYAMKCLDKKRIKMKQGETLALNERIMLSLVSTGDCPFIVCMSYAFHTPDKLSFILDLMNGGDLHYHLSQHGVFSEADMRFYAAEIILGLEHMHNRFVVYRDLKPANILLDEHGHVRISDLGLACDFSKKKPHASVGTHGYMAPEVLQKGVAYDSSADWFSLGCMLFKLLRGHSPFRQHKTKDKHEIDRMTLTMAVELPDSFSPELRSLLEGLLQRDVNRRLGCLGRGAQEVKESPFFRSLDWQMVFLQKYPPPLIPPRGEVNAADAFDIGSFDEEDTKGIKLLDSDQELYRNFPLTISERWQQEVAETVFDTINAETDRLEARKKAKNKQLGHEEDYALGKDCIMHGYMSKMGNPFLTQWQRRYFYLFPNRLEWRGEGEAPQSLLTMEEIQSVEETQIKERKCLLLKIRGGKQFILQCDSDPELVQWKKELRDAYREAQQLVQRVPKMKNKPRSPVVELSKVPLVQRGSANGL
Assay [10] deals with Beta-2 adrenergic receptor (Homo sapiens) (UniProt P07550). Nature of the assay: beta2AR agonists driving receptor internalization, pilot screen, cell-based, FAP fluorogen, flow cytometry, validation set (AID 504459).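 Note: agonist-driven loss of surface beta2AR via internalization measured by FAP dye flow cytometry.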 The settings on record: Am2.2-beta2AR cells, FAP surface receptor flow cytometry; at 10 µM; stronger effect = higher value.
Chain of Beta-2 adrenergic receptor (Homo sapiens) (P07550 whole entry, looked up): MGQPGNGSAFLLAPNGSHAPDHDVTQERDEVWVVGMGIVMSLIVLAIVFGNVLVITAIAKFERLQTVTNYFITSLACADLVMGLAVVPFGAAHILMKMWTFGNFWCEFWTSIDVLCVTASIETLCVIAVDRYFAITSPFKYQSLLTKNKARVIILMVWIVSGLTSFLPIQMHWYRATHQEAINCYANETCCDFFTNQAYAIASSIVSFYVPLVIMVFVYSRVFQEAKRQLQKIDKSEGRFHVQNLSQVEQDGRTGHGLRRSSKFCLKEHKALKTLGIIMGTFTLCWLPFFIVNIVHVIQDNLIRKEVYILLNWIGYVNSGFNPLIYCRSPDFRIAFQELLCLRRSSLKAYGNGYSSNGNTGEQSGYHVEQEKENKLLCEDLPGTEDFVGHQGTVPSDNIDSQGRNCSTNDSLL
Assay [11] has as its target AP-2 complex subunit beta (Homo sapiens) (UniProt P63010). Nature of the assay: inhibitors of arrestin peptide binding to AP2, pilot screen, biochemical, validation set, GST-AP2 beads, flow cytometry (AID 504541;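 active = inhibition above 54%, about 3 SD of non-fluorescent compounds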;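 note: AP2 carries R879A mutation and is captured from E. coli lysate; bead-bound FITC arrestin peptide fluorescence measuring arrestin peptide binding to AP2; 0% = DMSO wells and 100% = excess unlabeled arrestin peptide control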). The note with it: FITC arrestin peptide, at 10 µM, stronger effect = higher value, AP2 beta2 appendage fragment, R879A mutant.
Assay [12] can be described thus: yeast V-ATPase proton transport modulators, S. cerevisiae, pHLuorin, HTS validation (AID 504600; in the data active = response above about 15%;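 note: plate controls were DMSO for no effect and reference compound for full effect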). The note with it: S. cerevisiae pHLuorin cytosolic pH, at 10 µM, stronger effect = higher value.
Assay [13] relates to anti-desmoglein-3 scFv antibody binding to human DSG3. Nature of the assay: inhibitors of anti-DSG3 scFv binding to DSG3, pilot screen, biochemical, validation compound set, bead-based, flow cytometry (AID 588368;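 active = binding below the plate cutoff, the plate median minus 3 SD, with a reading above zero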;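 note: signal is the median channel fluorescence of bead-bound GFP antibody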). The settings on record: Protein G beads, DSG3-Fc, scFv-GFP binding, at 10 µM, stronger effect = lower value.
The nature of assay [14]: inhibitors of fungal efflux pumps CDR1, CDR2, MDR1, pilot screen, validation compound set, multiplex, phenotypic (AID 588506;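 active = efflux inhibition above 0.42, the validation set average plus 4 SD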;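 note: Nile Red retained in cells so higher fluorescence means more efflux inhibition; 0 = negative control wells and 1 = enniatin B 25 µM full block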). The settings on record: S. cerevisiae pump-expressing triplex, Nile Red efflux flow cytometry; at 10 µM; stronger effect = higher value; the pumps come from Candida albicans.
Assay [15] has as its target ATP-binding cassette sub-family B member 6 (Homo sapiens) (UniProt Q9NP58). Nature of the assay: ABCB6 transporter inhibitors, pilot screen, K562-ABCB6 cells, flow cytometry, validation set (AID 588550;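 active = inhibition above the screen-wide mean plus 3 SD, about 51%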;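 note: 0% = DMSO wells and 100% = benzethonium chloride 70 µM positive control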). The settings on record: K562-ABCB6 porphyrin accumulation, 1 h, at 10 µM, stronger effect = higher value.
The nature of assay [16]: promoters of myeloid differentiation in arrested cells, primary screen, cell-based, GFP/MAC1 double positive, flow cytometry, validation set (AID 588685;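 active = differentiation response of at least 50%, scaled between solvent and reference control, from cells with both markers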;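 note: compound exposure lasts four days before antibody staining and flow analysis; 0% = DMSO wells and 100% = 5 µM fulvestrant positive control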). The settings on record: ER-HoxA9 marrow cells, stronger effect = higher value, normalized: vehicle 0, fulvestrant 100.

Results filed as inconclusive are left out. Calls of active or inactive are those of the source.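 Rule for the calls, unless noted: active = percent response above 42, roughly 3 SD of non-fluorescent test compounds; inactive = the rest.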

A word on the inhibition: it is the relative decrease from the control value, in per cent.

Chain of Integrin beta-1 (Homo sapiens) + Integrin alpha-4 (Homo sapiens) (P05556 whole entry, looked up): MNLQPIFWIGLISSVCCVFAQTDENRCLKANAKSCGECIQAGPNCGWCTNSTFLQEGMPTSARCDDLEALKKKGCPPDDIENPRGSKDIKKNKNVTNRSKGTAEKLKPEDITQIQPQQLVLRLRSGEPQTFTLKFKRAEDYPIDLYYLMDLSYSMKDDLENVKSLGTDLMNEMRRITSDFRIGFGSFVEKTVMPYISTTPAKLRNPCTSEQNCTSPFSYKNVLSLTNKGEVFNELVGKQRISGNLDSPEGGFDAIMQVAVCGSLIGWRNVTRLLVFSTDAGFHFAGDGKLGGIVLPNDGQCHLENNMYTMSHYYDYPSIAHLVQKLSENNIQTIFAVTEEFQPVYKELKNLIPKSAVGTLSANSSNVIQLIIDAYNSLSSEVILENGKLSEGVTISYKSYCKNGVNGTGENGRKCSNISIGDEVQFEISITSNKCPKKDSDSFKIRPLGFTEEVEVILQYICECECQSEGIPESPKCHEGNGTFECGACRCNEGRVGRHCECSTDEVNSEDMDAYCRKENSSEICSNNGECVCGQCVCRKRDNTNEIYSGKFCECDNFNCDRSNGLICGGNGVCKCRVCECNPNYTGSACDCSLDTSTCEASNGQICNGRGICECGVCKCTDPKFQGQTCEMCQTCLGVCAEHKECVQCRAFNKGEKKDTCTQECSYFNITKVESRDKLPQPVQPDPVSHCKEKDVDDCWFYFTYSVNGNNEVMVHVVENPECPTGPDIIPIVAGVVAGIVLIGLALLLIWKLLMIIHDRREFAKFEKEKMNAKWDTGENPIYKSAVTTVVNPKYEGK
Chain of Integrin beta-1 (Homo sapiens) + Integrin alpha-4 (Homo sapiens) (P13612 whole entry, looked up): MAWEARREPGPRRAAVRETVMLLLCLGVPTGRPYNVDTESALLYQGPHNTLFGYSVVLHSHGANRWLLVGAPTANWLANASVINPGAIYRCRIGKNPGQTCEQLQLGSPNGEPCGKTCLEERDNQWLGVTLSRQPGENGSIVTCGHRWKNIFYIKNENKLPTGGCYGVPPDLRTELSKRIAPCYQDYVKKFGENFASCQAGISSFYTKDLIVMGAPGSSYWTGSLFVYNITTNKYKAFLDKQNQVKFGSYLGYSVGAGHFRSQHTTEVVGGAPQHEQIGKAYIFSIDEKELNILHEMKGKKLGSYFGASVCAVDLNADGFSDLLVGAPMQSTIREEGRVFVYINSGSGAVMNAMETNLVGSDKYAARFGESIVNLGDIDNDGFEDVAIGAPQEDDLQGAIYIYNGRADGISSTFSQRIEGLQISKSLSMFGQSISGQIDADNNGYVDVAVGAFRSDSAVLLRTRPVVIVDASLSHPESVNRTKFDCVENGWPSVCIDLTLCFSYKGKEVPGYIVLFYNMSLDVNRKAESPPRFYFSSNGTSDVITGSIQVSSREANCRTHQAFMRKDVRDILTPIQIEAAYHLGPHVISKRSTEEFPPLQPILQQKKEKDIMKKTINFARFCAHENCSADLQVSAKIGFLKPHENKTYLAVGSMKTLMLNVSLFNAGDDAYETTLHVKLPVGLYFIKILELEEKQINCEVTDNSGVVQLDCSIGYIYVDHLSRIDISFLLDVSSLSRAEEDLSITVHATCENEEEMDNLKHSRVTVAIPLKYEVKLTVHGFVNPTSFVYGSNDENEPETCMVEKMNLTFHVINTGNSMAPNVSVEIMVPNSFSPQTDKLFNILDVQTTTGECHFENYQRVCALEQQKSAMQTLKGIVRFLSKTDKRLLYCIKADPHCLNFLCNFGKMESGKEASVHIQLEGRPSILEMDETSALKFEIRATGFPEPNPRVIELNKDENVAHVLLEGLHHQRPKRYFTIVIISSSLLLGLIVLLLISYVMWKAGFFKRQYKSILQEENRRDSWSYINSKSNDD
Chain of AP-2 complex subunit beta (Homo sapiens) (P63010 whole entry, looked up, the tested form may be a part, one chain of several): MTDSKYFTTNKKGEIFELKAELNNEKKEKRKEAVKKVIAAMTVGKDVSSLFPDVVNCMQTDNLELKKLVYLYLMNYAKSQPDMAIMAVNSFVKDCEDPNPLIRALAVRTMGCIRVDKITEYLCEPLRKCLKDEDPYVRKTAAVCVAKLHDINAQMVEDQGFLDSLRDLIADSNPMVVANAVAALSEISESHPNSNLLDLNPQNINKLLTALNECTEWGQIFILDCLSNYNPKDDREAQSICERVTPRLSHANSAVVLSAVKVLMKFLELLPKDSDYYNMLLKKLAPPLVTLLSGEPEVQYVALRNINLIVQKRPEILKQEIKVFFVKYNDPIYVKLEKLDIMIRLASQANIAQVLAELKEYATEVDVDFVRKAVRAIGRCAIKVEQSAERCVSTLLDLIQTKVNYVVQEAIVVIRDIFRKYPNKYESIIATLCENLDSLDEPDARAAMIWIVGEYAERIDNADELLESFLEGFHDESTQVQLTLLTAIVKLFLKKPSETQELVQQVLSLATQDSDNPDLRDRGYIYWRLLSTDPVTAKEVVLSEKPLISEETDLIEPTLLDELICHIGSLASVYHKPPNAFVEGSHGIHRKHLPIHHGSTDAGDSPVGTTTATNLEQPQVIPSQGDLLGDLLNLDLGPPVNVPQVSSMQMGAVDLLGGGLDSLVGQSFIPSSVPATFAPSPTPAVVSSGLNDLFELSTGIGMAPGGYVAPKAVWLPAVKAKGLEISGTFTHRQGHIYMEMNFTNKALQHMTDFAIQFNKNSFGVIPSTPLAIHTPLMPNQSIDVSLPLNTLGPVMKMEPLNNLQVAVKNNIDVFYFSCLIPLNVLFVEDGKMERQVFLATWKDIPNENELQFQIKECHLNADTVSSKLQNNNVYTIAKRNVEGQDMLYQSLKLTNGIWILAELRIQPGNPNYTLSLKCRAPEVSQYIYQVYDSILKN
Chain of ATP-binding cassette sub-family B member 6 (Homo sapiens) (Q9NP58 whole entry, looked up): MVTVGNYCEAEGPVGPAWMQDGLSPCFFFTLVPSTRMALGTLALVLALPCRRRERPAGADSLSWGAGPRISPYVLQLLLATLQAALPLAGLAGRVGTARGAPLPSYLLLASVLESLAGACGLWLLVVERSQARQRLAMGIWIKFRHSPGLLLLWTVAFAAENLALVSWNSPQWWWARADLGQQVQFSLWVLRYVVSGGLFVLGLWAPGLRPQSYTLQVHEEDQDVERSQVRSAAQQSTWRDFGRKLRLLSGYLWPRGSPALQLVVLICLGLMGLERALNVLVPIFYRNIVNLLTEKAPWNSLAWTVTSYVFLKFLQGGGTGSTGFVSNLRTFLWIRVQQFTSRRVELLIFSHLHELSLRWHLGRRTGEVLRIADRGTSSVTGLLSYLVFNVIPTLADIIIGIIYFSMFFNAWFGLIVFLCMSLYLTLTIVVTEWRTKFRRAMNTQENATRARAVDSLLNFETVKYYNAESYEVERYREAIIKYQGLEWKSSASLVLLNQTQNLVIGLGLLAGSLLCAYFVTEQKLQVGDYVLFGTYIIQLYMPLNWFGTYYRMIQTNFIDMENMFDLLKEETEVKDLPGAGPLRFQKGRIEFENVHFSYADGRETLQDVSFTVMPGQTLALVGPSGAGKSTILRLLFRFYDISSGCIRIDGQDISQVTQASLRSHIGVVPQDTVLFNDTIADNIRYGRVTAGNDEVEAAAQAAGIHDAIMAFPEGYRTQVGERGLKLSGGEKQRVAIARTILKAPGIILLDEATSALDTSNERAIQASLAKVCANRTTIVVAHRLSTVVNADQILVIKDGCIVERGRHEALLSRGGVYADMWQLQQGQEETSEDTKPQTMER

`CC1(C)CC(O)(CNCc2ccc3c(c2)OCO3)CCO1` (stereo not given): the percent of DMSO control GFP in assay [1] was 103% (inactive). Besides, the GFP response vs DMSO in [2] was 102% (inactive); in assay [4], 106% (inactive). For the same compound, in assay [3], the percent response of DMSO control was 101% (inactive). Besides, in assay [5], the GFP response, % of DMSO is 105% (inactive). In assay [6], this compound gave a double positive events of 66.2%. Also, in [6], the vesicle binding response is 192% (inactive). Besides, the inhibition was 15.9% (inactive) in [7], 44.7% (inactive) in [11] and 2% (inactive) in [15]. Further, in [8], the superoxide response (% of plate) is 104% (inactive). The aptamer binding inhibition in [9] was 1% (inactive). Also, the response in assay [10] was -24.4% (inactive); in [12], -2.49% (inactive). Besides, the binding (% of control) in [13] was 104% (inactive). In addition, the efflux inhibition (fraction of control) in [14] was -0.04 (inactive). Further, in [16], the differentiation response was 0.92% (inactive).

Consider `CCc1nc2ccccc2c(NC(=O)CN2CC(C)CC(C)C2)c1C` (stereo not given), for which, in [1], the percent of DMSO control GFP was 99% (inactive). For the same compound, the GFP response vs DMSO in assay [2] is 105% (inactive); in assay [4], 90.7% (inactive). The percent response of DMSO control in assay [3] is 101% (inactive). For the same compound, in assay [5], the GFP response, % of DMSO was 96.2% (inactive). The double positive events in assay [6] turned out to be 63.1%. In assay [6], the vesicle binding response was 179% (inactive). In addition, the inhibition was -7.72% (inactive) in [7], -1.11% (inactive) in assay [11] and 10% (inactive) in [15]. Further, the superoxide response (% of plate) in [8] was 105% (inactive). Further, the aptamer binding inhibition in [9] was -2% (inactive). Besides, the response in assay [10] was 0.46% (inactive); in assay [12], 9.89% (inactive). Besides, the binding (% of control) in assay [13] is 93.8% (inactive). Also, the efflux inhibition (fraction of control) in assay [14] is 0.11 (inactive). The differentiation response in assay [16] was 0.24% (inactive).

In the case of `Cc1nc(N)nc2c1CCCC2`, in assay [1], the percent of DMSO control GFP is 89.1% (inactive). Besides, the GFP response vs DMSO in assay [2] is 133% (inactive); in [4], 74.8% (inactive). The percent response of DMSO control in [3] was 99.2% (inactive). In assay [5], the GFP response, % of DMSO was 94.9% (inactive). Moreover, the double positive events in assay [6] amounted to 62.1%. Also, the vesicle binding response in assay [6] is 179% (inactive). The results for the inhibition in assay [7], in assay [11] and in [15] were 6.46% (inactive), -2.43% (inactive) and 13% (inactive), respectively. Also, the superoxide response (% of plate) in assay [8] was 102% (inactive). The aptamer binding inhibition in [9] is 5% (inactive). In addition, the response in [10] was -4.6% (inactive); in assay [12], -0.37% (inactive). Besides, the binding (% of control) in assay [13] was 109% (inactive). Besides, the efflux inhibition (fraction of control) in assay [14] was -0.31 (inactive). The differentiation response in assay [16] is -9.83% (inactive).

As for `O=C(O)CP(=O)(O)O`, the percent of DMSO control GFP in assay [1] is 97.2% (inactive). Also, the GFP response vs DMSO in [2] and in assay [4] was 105% (inactive) in each case. For the same compound, the percent response of DMSO control in assay [3] was 93.4% (inactive). In [5], the GFP response, % of DMSO was 96.8% (inactive). In assay [6], this compound showed a double positive events of 66.7%. In addition, in assay [6], the vesicle binding response is 206% (inactive). Besides, the inhibition was 11% (inactive) in [7], 3.17% (inactive) in assay [11] and 16% (inactive) in assay [15]. For the same compound, the superoxide response (% of plate) in [8] is 99% (inactive). The aptamer binding inhibition in assay [9] was 6% (inactive). Also, the results for the response in [10] and in assay [12] were 6.2% (inactive) and -1.85% (inactive), respectively. In assay [13], the binding (% of control) was 105% (inactive). For the same compound, the efflux inhibition (fraction of control) in assay [14] is 0.03 (inactive). For the same compound, the differentiation response in [16] was -4.57% (inactive).

For `COc1cccc(OCc2nnc(-c3cccs3)o2)c1`, the percent of DMSO control GFP in [1] was 103% (inactive). In addition, the GFP response vs DMSO was 105% (inactive) in assay [2] and 120% (inactive) in assay [4]. Besides, the percent response of DMSO control in assay [3] was 102% (inactive). For the same compound, the GFP response, % of DMSO in assay [5] was 99.6% (inactive). Further, the double positive events in [6] is 60.1%. Further, the vesicle binding response in [6] was 248% (inactive). For the same compound, the inhibition in assay [7] was 5.69% (inactive); in assay [11] it was 61% (active); in assay [15], -5% (inactive). Further, the superoxide response (% of plate) in [8] is 104% (inactive). Besides, the aptamer binding inhibition in assay [9] was 3% (inactive). Besides, the values for the response in assay [10] and in [12] were 55.8% (active) and -2.54% (inactive), respectively. The binding (% of control) in assay [13] is 102% (inactive). In addition, in [14], the efflux inhibition (fraction of control) is 0.08 (inactive). The differentiation response in assay [16] is -0.06% (inactive).
